Assay results reported in the supplement of paper PMC10849652.
Targets with a hit are over-represented here; the source holds about 8,800 in all. About 0.5% of all pairs of compound and target were hits.

compound: Cc1cccc(CC(=O)N2CCc3c2ccc(-c2cn(C)c4ncnc(N)c24)c3F)n1; assay: log2 fold change, soluble protein after heating vs DMSO (PISA); higher = thermal stabilisation; K562 lysate, 10 uM; active = over 0.2 and 3.5 SD of the protein, either way, in both replicates (recomputed)
Outline: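 A 30 min treatment with 10 μM compound was applied to crude K562 extract at 1 mg/mL protein in PBS pH 7.4 with 1 mM MgCl2. Heating for 3 min spanned 48°C-58°C, after which aliquots were pooled, adjusted to 0.5% NP-40 at 4°C and spun at 21,000xg for 90 min. TMTpro 16plex LC-MS/MS of the supernatant, with channel sums equalised, gave values recorded as log-two fold change in thermal stability against solvent controls, from duplicates.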

UniProt Q8N6T3, sequence (Q8N6T3 whole entry, looked up): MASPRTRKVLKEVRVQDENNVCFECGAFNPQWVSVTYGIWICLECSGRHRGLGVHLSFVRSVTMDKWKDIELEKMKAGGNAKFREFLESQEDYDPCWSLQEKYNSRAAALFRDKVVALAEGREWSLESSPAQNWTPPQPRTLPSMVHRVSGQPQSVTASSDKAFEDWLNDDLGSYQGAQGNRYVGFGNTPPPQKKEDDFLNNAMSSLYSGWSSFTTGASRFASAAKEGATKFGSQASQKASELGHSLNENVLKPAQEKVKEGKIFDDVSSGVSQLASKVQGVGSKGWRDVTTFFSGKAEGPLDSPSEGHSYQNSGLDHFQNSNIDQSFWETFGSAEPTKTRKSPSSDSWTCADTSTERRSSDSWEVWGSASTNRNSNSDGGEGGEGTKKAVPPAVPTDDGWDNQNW
UniProt P31751, sequence (P31751 whole entry, looked up): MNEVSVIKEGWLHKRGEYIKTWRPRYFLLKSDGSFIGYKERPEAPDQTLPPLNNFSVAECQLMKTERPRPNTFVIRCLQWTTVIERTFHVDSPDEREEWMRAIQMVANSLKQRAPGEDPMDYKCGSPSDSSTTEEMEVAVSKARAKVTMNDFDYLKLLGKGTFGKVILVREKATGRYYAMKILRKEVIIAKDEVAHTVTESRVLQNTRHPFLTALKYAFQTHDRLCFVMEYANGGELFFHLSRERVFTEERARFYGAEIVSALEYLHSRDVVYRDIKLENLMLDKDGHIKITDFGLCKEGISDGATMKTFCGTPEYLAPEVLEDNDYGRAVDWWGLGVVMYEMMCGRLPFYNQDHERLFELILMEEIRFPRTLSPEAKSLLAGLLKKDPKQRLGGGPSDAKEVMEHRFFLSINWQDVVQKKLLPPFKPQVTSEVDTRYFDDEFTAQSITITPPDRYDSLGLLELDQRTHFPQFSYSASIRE
UniProt Q6NXT1, sequence (Q6NXT1 whole entry, looked up): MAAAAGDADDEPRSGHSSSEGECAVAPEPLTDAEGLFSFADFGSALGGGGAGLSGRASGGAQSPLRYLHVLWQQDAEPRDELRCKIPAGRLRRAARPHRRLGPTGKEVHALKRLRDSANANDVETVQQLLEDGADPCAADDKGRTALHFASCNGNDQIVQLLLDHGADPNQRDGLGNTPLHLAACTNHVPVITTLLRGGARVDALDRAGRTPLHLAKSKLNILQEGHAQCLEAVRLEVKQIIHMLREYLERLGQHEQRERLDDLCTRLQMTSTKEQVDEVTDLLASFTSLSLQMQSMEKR
UniProt Q7L211, sequence (Q7L211 whole entry, looked up): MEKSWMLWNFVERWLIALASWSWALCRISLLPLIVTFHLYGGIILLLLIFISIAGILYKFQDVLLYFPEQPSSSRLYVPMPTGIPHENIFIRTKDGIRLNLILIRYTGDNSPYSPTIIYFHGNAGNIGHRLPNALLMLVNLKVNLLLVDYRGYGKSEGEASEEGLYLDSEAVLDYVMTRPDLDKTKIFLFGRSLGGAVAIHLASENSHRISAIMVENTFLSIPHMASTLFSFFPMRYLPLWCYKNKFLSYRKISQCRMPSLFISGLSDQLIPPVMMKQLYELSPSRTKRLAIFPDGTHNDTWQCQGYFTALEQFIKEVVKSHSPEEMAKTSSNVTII
UniProt P42331, sequence (P42331 whole entry, looked up): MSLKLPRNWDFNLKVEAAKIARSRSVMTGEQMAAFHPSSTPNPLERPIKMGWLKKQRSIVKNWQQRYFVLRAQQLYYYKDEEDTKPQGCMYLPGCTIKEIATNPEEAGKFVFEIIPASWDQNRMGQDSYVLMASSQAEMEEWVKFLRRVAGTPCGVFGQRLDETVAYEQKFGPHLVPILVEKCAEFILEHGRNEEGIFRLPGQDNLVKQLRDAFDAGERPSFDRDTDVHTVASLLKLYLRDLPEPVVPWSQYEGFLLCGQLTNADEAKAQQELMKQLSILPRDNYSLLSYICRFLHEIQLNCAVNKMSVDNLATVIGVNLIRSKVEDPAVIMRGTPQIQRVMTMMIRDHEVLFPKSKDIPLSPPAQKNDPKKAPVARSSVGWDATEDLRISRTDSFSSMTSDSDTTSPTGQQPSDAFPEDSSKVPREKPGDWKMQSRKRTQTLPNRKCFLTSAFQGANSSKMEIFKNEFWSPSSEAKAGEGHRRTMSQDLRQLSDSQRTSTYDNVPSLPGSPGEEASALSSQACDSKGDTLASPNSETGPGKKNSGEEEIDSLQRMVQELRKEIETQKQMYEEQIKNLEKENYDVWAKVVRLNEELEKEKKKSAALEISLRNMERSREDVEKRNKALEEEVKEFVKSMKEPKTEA
UniProt P39687, sequence (P39687 whole entry, looked up): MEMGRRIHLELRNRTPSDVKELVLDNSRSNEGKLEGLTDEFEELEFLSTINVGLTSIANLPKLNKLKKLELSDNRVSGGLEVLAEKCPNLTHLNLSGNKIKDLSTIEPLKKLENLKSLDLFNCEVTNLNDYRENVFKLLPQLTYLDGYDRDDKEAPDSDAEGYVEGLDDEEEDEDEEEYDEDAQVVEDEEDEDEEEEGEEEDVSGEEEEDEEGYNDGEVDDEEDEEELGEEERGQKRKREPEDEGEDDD
UniProt Q9ULX6, sequence (Q9ULX6 whole entry, looked up): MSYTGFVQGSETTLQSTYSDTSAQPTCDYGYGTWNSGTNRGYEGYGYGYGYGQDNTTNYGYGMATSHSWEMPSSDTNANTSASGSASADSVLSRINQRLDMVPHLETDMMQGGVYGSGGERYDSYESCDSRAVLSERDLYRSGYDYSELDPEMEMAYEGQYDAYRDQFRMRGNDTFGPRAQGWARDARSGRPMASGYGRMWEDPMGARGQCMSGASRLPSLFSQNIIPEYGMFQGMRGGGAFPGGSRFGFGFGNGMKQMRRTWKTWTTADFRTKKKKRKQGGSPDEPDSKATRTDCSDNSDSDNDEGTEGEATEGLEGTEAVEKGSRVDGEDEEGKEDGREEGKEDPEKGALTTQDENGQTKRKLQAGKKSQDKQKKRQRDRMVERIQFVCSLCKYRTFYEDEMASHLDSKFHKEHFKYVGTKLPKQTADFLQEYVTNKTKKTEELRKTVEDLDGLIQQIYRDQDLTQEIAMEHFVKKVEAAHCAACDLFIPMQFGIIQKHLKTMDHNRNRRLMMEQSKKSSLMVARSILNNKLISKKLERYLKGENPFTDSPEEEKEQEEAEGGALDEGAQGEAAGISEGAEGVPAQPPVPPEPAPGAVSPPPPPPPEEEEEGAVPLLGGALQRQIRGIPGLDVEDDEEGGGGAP
UniProt Q9NP73, sequence (Q9NP73 whole entry, looked up): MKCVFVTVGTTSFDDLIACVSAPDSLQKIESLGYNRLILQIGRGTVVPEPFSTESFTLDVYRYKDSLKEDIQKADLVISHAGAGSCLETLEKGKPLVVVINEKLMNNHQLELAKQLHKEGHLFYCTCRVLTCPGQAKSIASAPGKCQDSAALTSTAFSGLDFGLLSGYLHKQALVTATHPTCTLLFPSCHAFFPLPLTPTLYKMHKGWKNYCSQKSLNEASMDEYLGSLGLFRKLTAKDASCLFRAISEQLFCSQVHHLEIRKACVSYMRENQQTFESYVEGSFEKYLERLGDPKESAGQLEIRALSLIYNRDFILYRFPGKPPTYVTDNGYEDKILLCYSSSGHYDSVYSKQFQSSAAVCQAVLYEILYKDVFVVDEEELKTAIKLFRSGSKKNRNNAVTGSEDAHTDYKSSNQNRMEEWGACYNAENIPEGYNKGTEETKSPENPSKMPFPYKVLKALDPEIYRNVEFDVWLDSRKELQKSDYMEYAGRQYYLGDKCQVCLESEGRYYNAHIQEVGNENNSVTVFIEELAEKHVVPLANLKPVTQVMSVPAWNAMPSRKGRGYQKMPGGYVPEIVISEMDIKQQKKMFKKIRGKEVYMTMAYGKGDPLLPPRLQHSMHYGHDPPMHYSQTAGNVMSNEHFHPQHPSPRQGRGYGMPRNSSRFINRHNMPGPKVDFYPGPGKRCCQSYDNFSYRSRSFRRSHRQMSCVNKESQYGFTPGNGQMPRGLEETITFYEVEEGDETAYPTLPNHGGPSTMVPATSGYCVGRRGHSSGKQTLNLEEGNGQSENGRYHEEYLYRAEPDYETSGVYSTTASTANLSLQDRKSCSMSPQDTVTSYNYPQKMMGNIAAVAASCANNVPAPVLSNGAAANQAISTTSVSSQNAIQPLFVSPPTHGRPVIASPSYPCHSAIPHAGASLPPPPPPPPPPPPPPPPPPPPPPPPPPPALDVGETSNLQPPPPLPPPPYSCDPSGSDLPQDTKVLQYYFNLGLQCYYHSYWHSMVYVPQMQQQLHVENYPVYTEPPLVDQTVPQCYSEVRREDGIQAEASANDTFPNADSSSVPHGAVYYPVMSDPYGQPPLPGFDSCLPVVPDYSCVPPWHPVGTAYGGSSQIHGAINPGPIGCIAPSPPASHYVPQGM
UniProt P04083, sequence (P04083 whole entry, looked up): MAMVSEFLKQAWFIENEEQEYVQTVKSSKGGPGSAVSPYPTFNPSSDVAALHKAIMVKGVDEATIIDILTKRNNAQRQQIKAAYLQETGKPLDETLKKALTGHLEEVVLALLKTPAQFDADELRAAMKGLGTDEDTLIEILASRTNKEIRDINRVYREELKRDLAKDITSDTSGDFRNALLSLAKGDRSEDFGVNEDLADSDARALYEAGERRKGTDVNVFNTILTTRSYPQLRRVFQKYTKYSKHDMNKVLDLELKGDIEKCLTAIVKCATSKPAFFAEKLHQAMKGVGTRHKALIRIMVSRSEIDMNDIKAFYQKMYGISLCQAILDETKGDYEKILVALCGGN
UniProt Q9NWX5, sequence (Q9NWX5 whole entry, looked up): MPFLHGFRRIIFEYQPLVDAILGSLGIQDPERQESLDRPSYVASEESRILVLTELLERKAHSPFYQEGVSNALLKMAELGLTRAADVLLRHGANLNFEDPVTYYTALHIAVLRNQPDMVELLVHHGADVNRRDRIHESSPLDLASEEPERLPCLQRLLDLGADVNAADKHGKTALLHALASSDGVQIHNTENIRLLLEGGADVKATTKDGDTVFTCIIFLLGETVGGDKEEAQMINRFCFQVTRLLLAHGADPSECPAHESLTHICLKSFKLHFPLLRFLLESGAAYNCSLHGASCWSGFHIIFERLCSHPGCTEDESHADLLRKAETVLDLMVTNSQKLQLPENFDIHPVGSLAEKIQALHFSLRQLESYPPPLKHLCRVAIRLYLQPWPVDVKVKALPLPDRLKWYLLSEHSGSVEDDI

log2 fold change, inactive:
ARHGAP25 isoform 4 (UniProt P42331) 0.081
ARAF (UniProt P10398) -0.031
ANP32A (UniProt P39687) 0
ALDH5A1 isoform 2 (UniProt P51649) -0.035
ANP32E (UniProt Q9BTT0) -0.032
AKAP8L (UniProt Q9ULX6) 0.011
ABHD13 (UniProt Q7L211) 0.184
ANXA11 (UniProt P50995) 0.039
ADD1 isoform 3 (UniProt P35611) -0.019
AK2 (UniProt P54819) -0.046
AKAP8 (UniProt O43823) 0.039
ARFGAP1 (UniProt Q8N6T3) 0.202
ANAPC7 (UniProt Q9UJX3) 0.002
ALDH6A1 (UniProt Q02252) -0.001
ANKRD27 (UniProt Q96NW4) 0.022
ALG13 (UniProt Q9NP73) 0.127
ASB6 (UniProt Q9NWX5) -0.028
ACAT1 (UniProt P24752) 0.008
ANKRD54 (UniProt Q6NXT1) -0.007
AKT2 (UniProt P31751) -0.036
AP5B1 (UniProt Q2VPB7) 0.047
ANXA1 (UniProt P04083) 0.028
ARHGAP21 (UniProt Q5T5U3) 0.053
